Assay in all cases: NCI-60 one-dose screen, 48 h (100 = growth as untreated, 0 = no growth, -100 = all killed)
One test relates to HCT-15 colon. To be noted: 10 µM unless noted.
Another test deals with HT29 colon. To be noted: 10 µM unless noted.
For a further test, the system named is SNB-75 CNS. To be noted: 10 µM unless noted.
The test system of the next test is SNB-19 CNS. To be noted: 10 µM unless noted.
A further test has as its system U251 CNS. To be noted: 10 µM unless noted.
Another test has as its system SK-MEL-5 melanoma. To be noted: 10 µM unless noted.
The subject of a further test is UACC-62 melanoma. To be noted: 10 µM unless noted.
The subject of another test is LOX IMVI melanoma. To be noted: 10 µM unless noted.
In another test the test system is SK-MEL-28 melanoma. To be noted: 10 µM unless noted.
Another test relates to SK-MEL-2 melanoma. To be noted: 10 µM unless noted.
A further test relates to EKVX NSCLC. To be noted: 10 µM unless noted.
For the next test, the system named is SN12C renal. To be noted: 10 µM unless noted.
For the next test, the system named is UO-31 renal. To be noted: 10 µM unless noted.
Another test has as its system TK-10 renal. To be noted: 10 µM unless noted.
In a further test the test system is ACHN renal. To be noted: 10 µM unless noted.
In a further test the test system is CAKI-1 renal. To be noted: 10 µM.
The next test deals with CCRF-CEM leukemia. To be noted: 10 µM unless noted.
The test system of a further test is MOLT-4 leukemia. To be noted: 10 µM unless noted.
The test system of another test is PC-3 prostate. To be noted: 10 µM unless noted.
The test system of the next test is A498 renal. To be noted: 10 µM unless noted.

The panel holds about 83,000 compounds, 20% with a hit somewhere; the sample as a whole holds those more often.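 The endpoint reported here, percent growth, reads 100 for growth as untreated, 0 for no net growth and -100 for all cells dead.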 Unmarked numbers belong to inactive results. Activity calls are given as the source filed them. Rule for the calls: active = growth percent below 10; inactive = the rest.

Regarding `C=C(C)[C@@H]1CC[C@]2(COS(C)(=O)=O)CC[C@]3(C)[C@H](CC[C@@H]4[C@@]5(C)CCCNC(C)(C)[C@@H]5CC[C@]43C)[C@@H]12`, the growth in the test on HCT-15 colon is 3.99% (active); with HT29 colon it was 19.7%; in the test on SNB-75 CNS, 112%; with SNB-19 CNS it was 81.5%; with U251 CNS, 13.6%; with SK-MEL-5 melanoma, 97.4%. Further, the growth was 74.8% with UACC-62 melanoma; -79% (active) with LOX IMVI melanoma; 103% in the test on SK-MEL-28 melanoma; 94.7% with SK-MEL-2 melanoma; 89.2% in the test on EKVX NSCLC; 76% with SN12C renal. Also, the growth was 81.5% in the test on UO-31 renal; 107% in the test on TK-10 renal; 99.2% in the test on ACHN renal; 86.8% with CAKI-1 renal; 71.4% with CCRF-CEM leukemia; 29.5% in the test with MOLT-4 leukemia.

On to `COc1ccc2c(ccn2C(=O)N2c3ccccc3Sc3ccccc32)c1`, for which the growth in the test on HCT-15 colon is 32.7%; with HT29 colon, -12.6% (active); in the test on SNB-75 CNS, -3.95% (active); in the test with SNB-19 CNS, 30.8%; with U251 CNS, 27%; with PC-3 prostate, 35.2%. For the same compound, the growth in the test with SK-MEL-5 melanoma was 24.5%; in the test with LOX IMVI melanoma, 46.5%; in the test with SK-MEL-28 melanoma, 66.4%; in the test with SK-MEL-2 melanoma, 4.71% (active); with SN12C renal it was 47.3%; in the test with UO-31 renal, 55%. Besides, the growth is 65.1% with TK-10 renal; 49.2% in the test on ACHN renal; 30.9% with CAKI-1 renal; -8.02% (active) in the test on A498 renal; 18.7% with CCRF-CEM leukemia; 37.2% in the test on MOLT-4 leukemia.

On to `O=C(CSc1nnc(-c2cccs2)n1-c1ccccc1)Nc1ccc(F)cc1`, for which the growth with HCT-15 colon is 93.6%; with HT29 colon, 101%; in the test with SNB-75 CNS it was 104%; in the test on SNB-19 CNS it was 91%; in the test with U251 CNS, 99.5%; in the test with SK-MEL-5 melanoma, 97.6%. For the same compound, the growth was 67.9% with UACC-62 melanoma; 97.9% in the test with LOX IMVI melanoma; 104% with SK-MEL-28 melanoma; 110% in the test on SK-MEL-2 melanoma; 90.9% in the test with EKVX NSCLC; 59.1% in the test on UO-31 renal. Also, the growth was 108% in the test with TK-10 renal; 90.9% in the test with ACHN renal; 87.3% in the test on CAKI-1 renal; 84.7% in the test on A498 renal; 85.6% with MOLT-4 leukemia.

`C#C[C@]1(O)CC[C@H]2[C@@H]3CC=C4c5sc(-c6cccc(F)c6)nc5CC[C@]4(C)[C@H]3CC[C@@]21C`: the growth with HCT-15 colon is 53.5%; in the test with HT29 colon, 78.4%; with SNB-75 CNS it was 70%; with SNB-19 CNS it was 87.3%; in the test on U251 CNS, 75%; with SK-MEL-5 melanoma it was 96.4%. Besides, the growth in the test with UACC-62 melanoma is 74.9%; in the test with LOX IMVI melanoma, 80.8%; with SK-MEL-28 melanoma it was 81.1%; with SK-MEL-2 melanoma, 91.9%; with EKVX NSCLC it was 83.5%; with UO-31 renal it was 82%. Moreover, the growth was 121% in the test on TK-10 renal; 85.4% with ACHN renal; 92.4% with CAKI-1 renal; 75.1% in the test with CCRF-CEM leukemia; 53.1% in the test on MOLT-4 leukemia.

On to `C=C1C(=O)O[C@@H]2C[C@@H](C)CCC(=O)[C@](C)(OC(C)=O)C[C@H](OC(=O)/C(C)=C\C)[C@@H]12`, for which the growth in the test with HCT-15 colon was 60.9%; with HT29 colon, 52.5%; in the test on SNB-75 CNS, 80.6%; in the test with SNB-19 CNS it was 90.6%; in the test with U251 CNS, 88.8%; with PC-3 prostate, 79.1%. Besides, the growth in the test on LOX IMVI melanoma was 54.8%; with SK-MEL-2 melanoma, 81%; in the test on EKVX NSCLC, 73.2%; in the test with UO-31 renal, 85.4%; with TK-10 renal it was 55.4%; in the test with ACHN renal, 41.9%. In addition, the growth with CAKI-1 renal is 63.1%; in the test on A498 renal, 119%; in the test with CCRF-CEM leukemia, -17.2% (active); in the test on MOLT-4 leukemia, 50.8%.

As for `COc1ccc(/C=N/Nc2nc(N/N=C/c3ccc(OC)cc3O)nc(N3CCOCC3)n2)c(O)c1`, the growth with HCT-15 colon is 3.39% (active); in the test on HT29 colon, 56.4%; with SNB-75 CNS, 74.4%; in the test with SNB-19 CNS it was 69.4%; in the test on U251 CNS it was 45.6%; in the test with SK-MEL-5 melanoma, 40.6%. Besides, the growth in the test with UACC-62 melanoma is 69.3%; in the test with LOX IMVI melanoma, 45.4%; in the test with SK-MEL-28 melanoma, 37.4%; with SK-MEL-2 melanoma it was 82.6%; in the test with EKVX NSCLC, 46.6%; with UO-31 renal, 11.2%. Besides, the growth was 78.1% with TK-10 renal; 27.9% in the test on ACHN renal; 37.9% in the test with CAKI-1 renal; 66.8% with A498 renal; 27.1% in the test with CCRF-CEM leukemia; 35.3% in the test with MOLT-4 leukemia.

Turning to `CCOC(=O)c1ccc(N/C=C/C(=O)c2ccccc2)cc1`, the growth is 86.2% in the test with HCT-15 colon; 103% in the test on HT29 colon; 97% with SNB-75 CNS; 92.1% in the test with SNB-19 CNS; 99.7% in the test with U251 CNS; 95.7% in the test on PC-3 prostate. In addition, the growth was 99.4% in the test on SK-MEL-5 melanoma; 96.3% with LOX IMVI melanoma; 97.2% in the test on SK-MEL-28 melanoma; 103% with EKVX NSCLC; 99.7% in the test on SN12C renal; 99.1% in the test with UO-31 renal. The growth with TK-10 renal is 89.8%; with ACHN renal it was 98.5%; in the test with CAKI-1 renal it was 92.7%; in the test with A498 renal, 99.9%; with CCRF-CEM leukemia, 102%; in the test on MOLT-4 leukemia it was 97%.

For the compound `IP(CCCCCCCCCCSc1n(Cc2ccc3ccccc3c2)c(-c2ccccc2)c(-c2ccccc2)[n+]1Cc1ccc2ccccc2c1)(c1ccccc1)(c1ccccc1)c1ccccc1`, the growth with HCT-15 colon is -68.3% (active); with HT29 colon, -59.4% (active); with SNB-75 CNS, -52.6% (active); with SNB-19 CNS, -84.8% (active); in the test on U251 CNS, -68.5% (active); in the test on SK-MEL-5 melanoma, -98.3% (active). For the same compound, the growth in the test with UACC-62 melanoma is -73.6% (active); in the test with LOX IMVI melanoma it was -78.1% (active); with SK-MEL-28 melanoma, -83.7% (active); in the test with SK-MEL-2 melanoma it was -59.5% (active); in the test on EKVX NSCLC, -68.2% (active); with SN12C renal, -72.2% (active). Moreover, the growth was -4.18% (active) with UO-31 renal; -68.3% (active) in the test with TK-10 renal; -28% (active) with ACHN renal; -91.4% (active) in the test with CAKI-1 renal; -33.7% (active) in the test with CCRF-CEM leukemia; -53.6% (active) in the test on MOLT-4 leukemia.

Values taken from PubChem BioAssay (NCI).
